High-throughput results (PubChem)
ssDAF-12 act – S. stercoralis DAF-12 nuclear receptor activators, primary screen, cell-based, luminescence, HEK293, GRIP1 co-expression, lit1-tk-luc. Nuclear hormone receptor DAF-12 (Strongyloides stercoralis). HEK293 ssDAF-12/GRIP1 lit1-tk-luc reporter; % of 3 µM dafachronic acid response. activation, % at 6.8 µM. 370,000 compounds, 1% hits;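 active means activation above the mean over all tested compounds plus 3 SD, cut at about 0.9% in these data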;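 further: 0% = DMSO-only wells and 100% = 3 µM delta7-dafachronic acid wells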
DAX1 inh-1 – DAX1 (NR0B1) inhibitors on StAR promoter, primary screen, cell-based, luminescence, SF-1 (NR5A1), full-length DAX-1; HEK293T StAR-luciferase reporter, SF-1/DAX-1 repression relief; inhibition, % at 6.8 µM; 370,000 compounds, 1.1% hits;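 active means inhibition above the mean over all tested compounds plus 3 SD, cut at about 3.6% in these data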;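 further: 0% = DAX-1 cells with DMSO and 100% = cells lacking DAX-1 with DMSO; higher inhibition means more luminescence from relief of DAX-1 repression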
DAX1 inh-2 – DAX1 (NR0B1) inhibitors, primary screen, cell-based, HEK293, Gal4-DAX1, luciferase luminescence; AID 504766, 2011; HEK293 Gal4-DAX1 luciferase reporter; 340,000 compounds, 0.99% hits; inhibition, % at 6.75 µM; Nuclear receptor subfamily 0 group B member 1 (Homo sapiens), P51843;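 active means inhibition above the mean over all tested compounds plus 3 SD, cut at about 4.2% in these data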;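 further: 0% = DAX1-transfected cells with DMSO and 100% = empty-vector control cells with DMSO; inhibition shows as a rise in luminescence from relieved DAX1 repression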
Target sequence (P51843 207-470 limits assumed): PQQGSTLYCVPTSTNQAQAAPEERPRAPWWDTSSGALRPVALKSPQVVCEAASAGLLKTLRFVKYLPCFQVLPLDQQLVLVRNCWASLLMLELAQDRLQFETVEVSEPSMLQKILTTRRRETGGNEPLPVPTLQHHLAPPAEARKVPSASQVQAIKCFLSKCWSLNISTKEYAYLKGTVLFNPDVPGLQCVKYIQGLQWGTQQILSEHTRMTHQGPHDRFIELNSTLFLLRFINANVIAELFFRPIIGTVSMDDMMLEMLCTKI
SMARCA2 act – SMARCA2 (BRM) function activators, primary screen, cell-based, luminescence, high throughput | MG213 cells, MMTV-luciferase reporter, dexamethasone, overnight | activation, % at 9.1 µM | 370,000 compounds, 1% hits; in the data active means activation above about 7.8%;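 further: 0% = vehicle wells and 100% = reference activator wells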
hgDAF-12 ag – H. glycines DAF-12 receptor agonists, primary screen, cell-based, luminescence, HEK293, GAL4 fusion, UAS-luciferase. Nuclear hormone receptor DAF-12 (Heterodera glycines), GAL4 fusion. HEK293 GAL4-hgDAF12 UAS-luciferase reporter, agonist luminescence; normalized to butyrate control. activation, % at 6.8 µM. 370,000 compounds, 1.8% hits. AID 687014, 2013;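 active means activation above a cutoff set at the mean of all screened compounds plus 3 SD, cut at about 10% in these data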;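 further: 0% = DMSO wells and 100% = sodium butyrate wells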
hcDAF-12 act – H. contortus DAF-12 nuclear receptor activators, primary screen, cell-based, luminescence, HEK293, lit1-tk-luc reporter; HEK293 hcDAF-12 lit1-tk-luc reporter; 0% DMSO, 100% Δ7-dafachronic acid; activation, % at 6.8 µM; 370,000 compounds, 1.4% hits;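 active means activation above the mean of all tested compounds plus 3 SD, cut at about 5.5% in these data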;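 further: 100% = response to 3 µM Δ7-dafachronic acid high control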
DAX1 conf – DAX1 (NR0B1) inhibitors relieving SF-1 repression, confirmation, cell-based, luminescence, HEK293T, full-length DAX-1, SF-1 activated StAR promoter; shares compounds with DAX1 inh-1; HEK293T StAR-promoter luciferase reporter, SF-1/DAX-1 repression; inhibition, % at 6.8 µM; 2,400 compounds, 87% hits; AID 652134, 2013;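 active means inhibition above the average of every tested compound plus 3 SD, cut at about 3.8% in these data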;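 further: 0% = DAX-1 cells with DMSO and 100% = no DAX-1 control cells with DMSO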
Target sequence (P51843 whole entry, looked up): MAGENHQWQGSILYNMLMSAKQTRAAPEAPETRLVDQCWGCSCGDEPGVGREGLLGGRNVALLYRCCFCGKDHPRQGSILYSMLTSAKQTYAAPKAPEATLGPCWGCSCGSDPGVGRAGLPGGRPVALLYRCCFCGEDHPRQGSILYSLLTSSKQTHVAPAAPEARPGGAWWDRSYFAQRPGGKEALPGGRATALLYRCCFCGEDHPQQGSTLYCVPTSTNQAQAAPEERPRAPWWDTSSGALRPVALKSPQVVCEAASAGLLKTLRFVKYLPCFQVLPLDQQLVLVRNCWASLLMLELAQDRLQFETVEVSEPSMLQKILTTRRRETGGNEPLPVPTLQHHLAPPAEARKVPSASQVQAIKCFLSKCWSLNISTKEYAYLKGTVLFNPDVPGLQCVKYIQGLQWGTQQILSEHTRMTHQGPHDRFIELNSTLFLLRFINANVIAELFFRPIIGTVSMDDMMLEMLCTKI
SF1 mutant ctr – StAR reporter signal changes without DAX1, counter-screen for DAX1 inhibitor project, cell-based, luminescence, AF-2 mutant SF-1, transactivation. shares compounds with DAX1 inh-1. HEK293 StAR-luciferase, SF-1 AF2 mutant. inhibition, % at 6.8 µM. 2,400 compounds, 78% hits;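 active means inhibition above the mean of all tested compounds plus 3 SD, cut at about 3% in these data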;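 further: 0% = DAX-1 transfected cells with DMSO and 100% = cells without DAX-1 with DMSO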
SMARCA2 act conf – SMARCA2 (BRM) function activators, confirmation, cell-based, luminescence, triplicate | shares compounds with SMARCA2 act | MG213 cells, MMTV-luciferase with dexamethasone, overnight; MG213 cells expressing E1A, Rb sequestered; DMSO wells 0%, reference activator 100% | activation, % at 9.1 µM | 3,500 compounds, 30% hits;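 active means activation above its plate's cutoff, the mean activation of tested wells plus 3 SD, cut at about 7.9% in these data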
GAL4-VP16 Luc – GAL4-VP16 luciferase reporter activation, counter-screen for SMARCA2 (BRM) activator project, cell-based, pG5luc, luminescence, high throughput. activation, % at 9.1 µM. AID 686939, 2013. shares compounds with SMARCA2 act. 3,500 compounds, 41% hits. HEK293 GAL4-VP16 pG5luc reporter; scaled: DMSO wells 0%, SAHA wells 100%;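 active means activation above the solvent-only control well mean plus 3 SD, averaged across control plates, cut at about 5.2% in these data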
The depositor's hits bear a star; . = no result given. An excerpt weighted towards active compounds, which were near 4.8% of everything screened.

SMILES | ssDAF-12 act | DAX1 inh-1 | DAX1 inh-2 | SMARCA2 act | hgDAF-12 ag | hcDAF-12 act | DAX1 conf | SF1 mutant ctr | SMARCA2 act conf | GAL4-VP16 Luc
O=C(O)CCCc1nc(-c2ccc(Cl)cc2)no1 | -2.5 | -1.4 | 0.9 | -7.4 | -6.3 | -3.0 | . | . | . | .
COc1ccccc1NC(=S)NC(=O)CCc1ccccc1 | -0.7 | -0.5 | 0.8 | -1.8 | -0.3 | -0.5 | . | . | . | .
CCOC(=O)c1sc2ncn(CC(=O)NCC3CCCO3)c(=O)c2c1C (configuration not stated) | -0.7 | -0.8 | 1.2 | -1.2 | -3.2 | -2.8 | . | . | . | .
O=[N+]([O-])c1ccc(/C=N/Nc2nc(N3CCCCCC3)nc(N3CCCCCC3)n2)o1 | -1.0 | -0.8 | -1.0 | -3.5 | 0.5 | -1.9 | . | . | . | .
Cc1ccccc1N/C(SCc1cccc(Br)c1)=C(/C#N)C(N)=O | -1.1 | -0.2 | 0.5 | 9.7* | -1.6 | 0.5 | . | . | -3.9 | 0.5
Cc1ccc2nc(-c3ccc(F)cc3)c(Cc3cccc(Cl)c3)n2c1 | 0.0 | 9.6* | . | 12.8* | 9.0 | 2.9 | 7.5* | 4.3* | 7.3 | 7.3*
CCc1ccc(/C=C2/SC(=S)N(CCCC(=O)Nc3ccccc3C(=O)O)C2=O)cc1 | -0.9 | 0.5 | 0.7 | -4.3 | -4.0 | -1.5 | . | . | . | .
CN1CCC[C@H]1CCNc1ccc2c(=O)c3ccccc3n(C)c2c1 | -0.2 | 8.1* | 1.3 | 26.9* | 9.4 | 5.1 | 15.2* | 9.6* | 53.1* | 8.6*
COc1ccccc1C(=O)NCCC(=O)NC1CCC(C)CC1 (configuration not stated) | 0.5 | 8.7* | 1.1 | 10.2* | 7.8 | 3.6 | 10.3* | 4.6* | 5.4 | -0.3
CCn1c(SCC(=O)NN=Cc2c[nH]c3ccccc23)nc2ccccc21 | -0.7 | -3.9 | . | -6.5 | 0.8 | -0.1 | . | . | . | .
COc1cccc(C=NNc2ccc([N+](=O)[O-])cn2)c1OC | -0.5 | 1.1 | 2.7 | 8.3* | 5.8 | 0.3 | . | . | 7.2 | 3.1
Clc1ccc(C=NN2CCCCCC2)c(Cl)c1 | -0.7 | 0.9 | -1.0 | 0.8 | 0.2 | 0.0 | . | . | . | .
COc1cc(OC)c(C2C(C#N)=C(C)NC(C)=C2C#N)c(C(=O)O)c1 | -1.2 | -0.2 | 1.0 | 3.1 | -1.8 | 2.1 | . | . | . | .
COc1ccccc1/C=N/Nc1nncc2ccccc12 | -0.3 | 2.8 | 1.4 | 5.5 | 9.4 | 1.3 | . | . | . | .
Cn1sccc1=O | -0.7 | 0.5 | 0.5 | 9.4* | 6.0 | -0.8 | . | . | 16.6* | 2.1
O=C(NCc1ccco1)c1cc(Cl)nc(Cl)c1 | -1.1 | -0.2 | 0.7 | -0.4 | -1.5 | 0.2 | . | . | . | .
O=C(Nc1ccc(CN2CCOCC2)cc1)c1ccc(F)cc1 | 0.2 | 0.8 | 2.1 | 3.5 | 6.1 | 3.3 | . | . | . | .
CCN(CC)CCN(C(=O)c1ccc(C(=O)c2ccccc2)cc1)c1nc2cc3c(cc2s1)OCO3 | -1.2 | 2.2 | -0.4 | -2.9 | 3.1 | -0.8 | . | . | . | .
O=C(Nc1nnc(C2CC2)s1)C1COc2ccccc2O1 (configuration not stated) | -0.8 | 5.7* | 1.5 | 12.2* | 12.0* | 3.0 | 11.4* | 5.5* | 6.9 | 14.4*
COc1ccc(C=C2CS(=O)(=O)CC(=Cc3ccc(OC)cc3)C2=O)cc1 | -1.9 | -5.8 | -5.5 | 13.6* | -13.4 | -3.9 | . | . | -14.7 | -0.3
CC(C)[C@H](NC(=O)N1CC(=O)Nc2ccccc21)C(=O)N[C@H](Cc1ccccc1)C(=O)O | -0.6 | -0.2 | 1.2 | 0.4 | -3.3 | -1.6 | . | . | . | .
CCOC(=O)c1ccc2nc(NC(=O)C(C)C)sc2c1 | -0.4 | 4.6* | 2.5 | 10.5* | 12.6* | 0.9 | 3.6 | 2.5 | 7.6 | 4.1
COc1ccc(-c2coc3cc(O)ccc3c2=O)cc1O | 0.3 | 5.0* | 3.6 | 8.0* | 13.1* | 1.3 | 6.5* | 3.3* | 13.2* | 10.8*
COC(=O)CSc1nc(-c2cccs2)ccc1C#N | 1.8* | 5.9* | 4.0 | 11.1* | 11.9* | 6.5* | 9.9* | 8.2* | 12.8* | 8.0*
O=C(Nc1ccc2c(c1)oc1ccccc12)c1ccc2c(c1)OCO2 | -1.2 | 0.6 | -0.5 | 8.9* | 2.6 | -0.3 | . | . | 7.1 | -0.7
O=[N+]([O-])c1cc(Cl)ccc1NCCNS(=O)(=O)c1ccccc1 | -1.6 | 0.8 | 1.0 | 16.2* | -0.1 | -0.6 | . | . | -0.6 | 1.0
O=C(c1ccc(Cl)c(Cl)c1)c1cnc(Nc2ccccc2)s1 | -0.8 | -0.8 | -0.5 | 4.7 | 1.5 | -0.5 | . | . | . | .
O=C(Nc1cccc(-c2cc3ccccc3oc2=O)c1)c1ccc(Br)o1 | -1.3 | -0.5 | -0.5 | -0.4 | 1.3 | 3.2 | . | . | . | .
COc1cccc(-c2noc(CCC(=O)NCCc3ccccc3)n2)c1 | -1.6 | -0.5 | 0.4 | -6.1 | -5.2 | -3.6 | . | . | . | .
Cn1c2ccccc2c(=O)c2cc(NCCCN3CCOCC3)ccc21 | 0.2 | 5.1* | 3.7 | 14.6* | 10.6* | 4.3 | 15.1* | 10.1* | 17.8* | 8.7*
